Only some compounds are listed: those with a hit (about 2.3% of all), similar ones and a draw of the others.
PTHR1 ag = qHTS for PTHR1 Agonists: Primary Screen; Potency, µM (titrated, usually from 115 µM), inactives show top-dose activation, hits mostly activators; HEK293 GP2 PTHR1 cells, GloSensor cAMP luminescence, 1 h; Parathyroid hormone/parathyroid hormone-related peptide receptor (Homo sapiens), Q03431; AID 743266, 2014; actives 0.075% (n = 410,000); note: nearly all actives have a fitted effect of over 55% in size
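HEK-293-derived GP2 cells expressing PTHR1 and a GloSensor cAMP reporter, 3,000/well, plated overnight, given luciferin plus IBMX (each 0.5 mM as added) for 1 h at 37 °C, then compound for 1 h at 37 °C. Luminescence was read after 15 min at room temperature.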
ALOX12 inh = Primary qHTS assay for inhibitors of human arachidonate 12S-lipoxygenase (ALOX12): Round 2. Polyunsaturated fatty acid lipoxygenase ALOX12 (Homo sapiens), P18054. purified 12hLO, xylenol orange hydroperoxide absorbance. Potency, µM (series often up to 108 µM), inactives show at the highest dose activity change, negative = inhibition, actives largely listed as inhibitors. actives 1.1% (n = 580,000). AID 1671190, 2021; note: % is set by controls: 0 for no effect and ±100 for the full control effect
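Hydroperoxide product was detected by ferrous iron/xylenol orange as the 573 to 405 nm absorbance ratio. Arachidonic acid at 40 uM (final) was turned over for 30 min at room temperature by 150 nM human 12hLO, pH 7.0 Hepes buffer, after 15 min compound preincubation.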
GRP78 ERSR act = qHTS for Inducers of the Endoplasmic Reticulum Stress Response (ERSR) in Human Glioma: qHTS | Potency, µM, for the others: at the highest dose activation, actives largely listed as activators | AID 602332, 2012 | actives 0.02% (n = 420,000) | U87-MG GRP78 promoter luciferase reporter, 16 h; note: series mostly up to about 76 µM; % of control where 0% means no effect; nearly all actives have a fitted effect of over 35% in size
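Stably transfected U87-MG human glioma cells carrying a GRP78-based luminescent sensor were seeded at 1000 cells/well, pin-dosed with compounds and incubated 16 h. Luciferase reagent was then added, and end-point luminescence was read after 10 min at room temperature.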
GLP1R ag = qHTS of GLP-1 Receptor Agonists; Glucagon-like peptide 1 receptor (Homo sapiens), P43220; HEK293 GLP-1R CRE-luciferase, luminescence, 4-6 h; cells express a hypersensitive GLP-1R form; Potency, µM (doses to about 45.6 µM), inactives show at the highest dose activation, hits mostly activators; actives 0.007% (n = 380,000); AID 624172, 2012; note: % of control where 0% means no effect
GLS inh = qHTS for Inhibitors of Glutaminase (GLS); actives 0.21% (n = 410,000); Potency, µM (top dose mostly 45.5 µM), for the others: at the highest dose activity change, negative = inhibition, most hits filed as inhibitors; GLS enzymatic activity, qHTS titration; note: % is set by controls: 0 for no effect and ±100 for the full control effect
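Assay buffer: 45 mM KH2PO4 pH 8.2, 0.02% Tween-20. hKGA acts on L-glutamine (1 mM solution added); product glutamate is reported by an oxidase/peroxidase Amplex Red coupling, with fluorescence taken at baseline and 30 min.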
GLP1R inv ag = qHTS of GLP-1 Receptor Inverse Agonists (Inhibition Mode); Glucagon-like peptide 1 receptor (Homo sapiens), P43220; HEK293 GLP-1R CRE-luciferase, luminescence, 24 h; GLP-1R form is constitutively active; Potency, µM (highest dose often 38.3 µM), for inactives: top-dose activity change, negative = inhibition, actives largely listed as inhibitors; actives 1.6% (n = 410,000); note: % is set by controls: 0 for no effect and ±100 for the full control effect; nearly all actives have a fitted effect of over 55% in size
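Seeding at 200 cells/uL, 12 h culture, 24 hr compound treatment, then luciferase reagent and a luminescence read; cells are HEK293 stably expressing a constitutively active GLP-1R plus cAMP-responsive luciferase.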
* = called active by the depositor; i = inactive; u = inconclusive; x = no result given; [ ] = remark or other dose. Calls come from the whole dose curve; as a rule, active = well fitted curve in the direction sought with a large enough effect; inconclusive = small, poorly fitted or top-dose-only effect, or another doubt; inactive = no such curve, though single readings can be large; an effect the other way counts as inactive or inconclusive. Potency is the fitted concentration of half-maximal effect.

SMILES	PTHR1 ag	ALOX12 inh	GRP78 ERSR act	GLP1R ag	GLS inh	GLP1R inv ag
O=C(NC(c1ccc(-c2ccccc2)cc1)c1cnccn1)C1CCN(Cc2ccc(Oc3ccccc3)cc2)CC1 (configuration not stated)	11%	u	-5%	1%	-2%	4µM*
COc1ccc(-c2nn(-c3ccccc3)cc2/C=N/NC(N)=S)cc1OC	i	32µM*	-1%	4%	-4%	u
CN1CC(=O)N(C2CCCNC2)Cc2c(NCc3ccc4c(c3)OCO4)ncnc21 (configuration not stated)	x	4.5µM*	x	x	x	x
CCCCNC(=S)N/N=C/c1cccc(OCC)c1O	i	6%	3%	12%	8.9µM*	u
Cc1nc2ccccc2c(C)c1C(=O)NC1CCCCC1	x	6%	x	x	x	x
Cc1ccc(NC(=O)CC(C)(C(=O)O)c2ccccc2)c(O)c1 (configuration not stated)	x	-18%	x	x	x	x
CC1CCCN(C(=O)c2cc3ccc4cccnc4c3[nH]2)C1 (configuration not stated)	-93%	u	-11%	x	-11%	6.3µM*
C=CCNc1nnc(SCc2coc(-c3ccccc3)n2)s1	x	1%	x	x	x	x
Cc1ccc(NC(=O)C2=C(c3ccccc3)NC(=S)NC2c2ccc(C(C)(C)C)cc2)cc1 (configuration not stated)	x	14µM*	x	x	x	x
Cc1ccc(N(CC(O)Cn2c3ccccc3c3ccccc32)S(C)(=O)=O)cc1 (configuration not stated)	-14%	-7%[57.4 µM]	-1%	14%	-3%	u
CCCCC(=O)NC(c1ccco1)c1cc(Cl)c2cccnc2c1O (configuration not stated)	i	u	-5%	3%	u	u
CCCSc1nnc(-c2nn(Cc3ccccc3)c(=O)c3ccccc23)o1	x	4%	x	x	x	x
CC1CCCN(CC(=O)N(C)CC(=O)Nc2ccc(Cl)c(C(F)(F)F)c2)C1 (configuration not stated)	x	26%	x	x	x	x
COc1cccc(/C=C2\SC(=S)N(C(C(=O)O)c3ccccc3)C2=O)c1OC (configuration not stated)	-9%	u	-7%	0%	-9%	2%
COc1ccc2[nH]c(=O)c(CN(CCCN(C)C)C(=O)Nc3ccccc3)cc2c1	4%[57.5 µM]	-16%	-4%	-8%	4%	u
C/C(=N\NC(=S)NC(C)C)c1ccc(Cl)s1	i	45µM*	-3%	1%	15%	u
N/C(=N\OC(=O)c1cccc2ccccc12)c1ccccn1	-31%	0%	-12%	10%	0%	u
O=C1NC[C@H](Cc2ccccc2)N(C[C@H]2CCCN2C[C@H](Cc2ccc(O)cc2)N2C[C@H](Cc3ccc(O)cc3)N(CC3CCCCCC3)C(=O)C2=O)C1=O	16%	16µM*	0%	4%	27%	7%
CC1=NN(/C(=N\c2nnc(C)s2)Nc2ccc(C)cc2)[C@H](c2ccc(C)cc2)S1	-24%[57.5 µM]	-7%	4%	-2%	18%	10µM*
Cn1cc(C(C(=O)O)N2CCN(Cc3cccc(Cl)c3)CC2)c2cc(C(=O)O)ccc21 (configuration not stated)	x	-34%	x	x	x	x
Cc1ccccc1-n1c(C)nnc1SCc1nc2ccccc2o1	x	-11%	x	x	x	x
CCn1c(-c2ccc(C(C)(C)C)cc2)n[nH]c1=S	-11%	16µM*	-1%	8%	-15%	u
COc1ccc(C(=O)N/N=C/c2ccc(OC)c(COc3ccc(F)cc3)c2)cc1	i	-18%	-2%	-28%	11%	10µM*
S=c1[nH]nc(COc2ccccc2)n1/N=C/c1ccc(Br)cc1	i	0%	11%	-5%	0%	-22%
N#Cc1cccc(C(=O)OCc2cc(-c3ccc(Cl)cc3)no2)c1	x	4%	x	x	x	x
